The text below walks through data of PubChem BioAssay (NCATS).

Test [1] relates to C33A. As to the kind of experiment: Primary qHTS to identify gynecologic anti-cancer compounds using libraries of approved drugs and bioactive compounds (AID 1345084). Note: nearly all actives have a fitted effect of over 55% in size. To be noted: Gynecologic cancer cell panel viability, ATPlite luminescence, 48 h; series mostly up to 57.5 µM. Put shortly:
(§1)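 ATP-based viability (ATPlite), 1,000 cells/well, 16 h pre-incubation, 48 h compound at 37 C, 5% CO2, 15 min RT before read.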
In general terms: qHTS replaces the single test concentration by a dilution series.

The subject of test [2] is CASKI. The test is described as above. To be noted: Gynecologic cancer cell panel viability, ATPlite luminescence, 48 h; series mostly up to 57.5 µM. Put shortly:
as §1
Background: ATP-based viability assays read luminescence as a measure of living cells.

Test [3] has as its system HeLa. The test is described as above. To be noted: Gynecologic cancer cell panel viability, ATPlite luminescence, 48 h; series mostly up to 57.5 µM. Put shortly:
as §1

In test [4] the test system is Hek293T. The test is described as above. The conditions noted are these: Gynecologic cancer cell panel viability, ATPlite luminescence, 48 h, control line for the selectivity index; series mostly up to 57.5 µM. An outline of the steps:
as §1

In test [5] the test system is JEG-3. The description is as above. The conditions noted are these: Gynecologic cancer cell panel viability, ATPlite luminescence, 48 h; series mostly up to 57.5 µM. Put shortly:
as §1

For test [6], the system named is OV90. The test is described as above. To be noted: Gynecologic cancer cell panel viability, ATPlite luminescence, 48 h; series mostly up to 57.5 µM. An outline of the steps:
as §1

Test [7] concerns PA-1. The description is as above. The conditions noted are these: Gynecologic cancer cell panel viability, ATPlite luminescence, 48 h; series mostly up to 57.5 µM. An outline of the steps: as §1
The test system of test [8] is Tov112D. The description is as above. To be noted: Gynecologic cancer cell panel viability, ATPlite luminescence, 48 h; series mostly up to 57.5 µM. An outline of the steps: as §1
For test [9], the system named is Es-2. The description is as above. The conditions noted are these: Gynecologic cancer cell panel viability, ATPlite luminescence, 48 h; series mostly up to 57.5 µM. Put shortly:
as §1

Test [10] has as its system SKOV3. The description is as above. The conditions noted are these: Gynecologic cancer cell panel viability, ATPlite luminescence, 48 h; series mostly up to 57.5 µM. An outline of the steps:
as §1

Test [11] relates to Tov-21-G. The test is described as above. The conditions noted are these: Gynecologic cancer cell panel viability, ATPlite luminescence, 48 h; series mostly up to 57.5 µM. An outline of the steps:
as §1

Test [12] is described as follows: qHTS assay to identify inhibitors of the type 1 interferon - major histocompatibility complex class I in skeletal muscle: Counter screen cell viability and HiBit confirmation (AID 1347412). Note: nearly all actives have a fitted effect of over 60% in size. The conditions noted are these: iHSKM muscle cells + IFN-b, HiBiT or CellTiter-Glo, 24 h. Put shortly: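 Luminescence read-out: Nano-Glo HiBiT lytic signal from C-terminally HiBiT-tagged HLA-B in CRISPR-edited human myoblasts, plus CellTiter Glo ATP as viability counter screen. IFN-beta 4.0 ng/ml; 24 hrs treatment at 37 C, 5% CO2.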

The structures appear in SMILES notation. Records with an inconclusive call do not appear. Values without a mark were called inactive. The source made the active and inactive calls. Calls come from the whole dose curve; as a rule, active = well fitted curve in the direction sought with a large enough effect; inconclusive = small, poorly fitted or top-dose-only effect, or another doubt; inactive = no such curve, though single readings can be large; an effect the other way counts as inactive or inconclusive.
Potency is the fitted concentration of half-maximal effect.

In the case of `NCc1ccc(Nc2ncc(F)c(Nc3ccccc3)n2)cc1`, the Potency result in test [1], in [2], in test [4], in test [5], in test [6] and in [8] was “inactive” throughout. Further, the values for the Potency in test [3] and in test [7] were 15.8 µM (active) and 12.6 µM (active), respectively.
On to `N#Cc1cc(F)cc(-c2nc(-c3ccccn3)no2)c1`, for which the Potency entry in [1], in test [2], in test [4] and in [8] was “inactive” throughout.
For the compound `CC(Oc1cc(-n2cnc3ccc(CN4CCN(C)CC4)cc32)sc1C(N)=O)c1ccccc1C(F)(F)F` (stereo unspecified), the Potency in test [1] was 8.91 µM (active); in [9], 7.94 µM (active); in test [3] it was 3.55 µM (active); in test [5], 5.62 µM (active); in test [7] it was 11.2 µM (active). Further, in test [6], the Potency entry is “inactive”.
For the compound `C=CC(=O)N1CCN(C(=O)CNc2cc(I)c(Cl)cc2O)CC1`, the Potency entry in test [1], in test [9], in test [3], in [4], in test [5] and in test [6] was “inactive” each time. Further, the Potency result in [7], in test [10], in test [11] and in test [8] was “inactive” in each case.
Turning to `NC[C@@](O)(c1ccc(Cl)cc1)c1ccc(-c2cn[nH]c2)cc1`, the Potency in test [1] is 22.4 µM (active); in test [2] it was 28.2 µM (active); in test [3], 25.1 µM (active); in test [4] it was 28.2 µM (active); in [7], 15.8 µM (active); in [10], 20 µM (active). Further, the Potency in test [11] is 10 µM (active); in test [8], 25.1 µM (active); in test [12] (HiBiT) it was 6.25 µM (active); in test [12] (Viability) it was 8.83 µM (active).
With `c1ccc(-c2csc(N3CCOCC3)n2)cc1`, the Potency result in test [1], in test [2], in test [9], in [5], in test [6] and in test [7] was “inactive” throughout. Besides, the Potency entry in test [10], in test [11] and in test [8] was “inactive” throughout.
Turning to `C[C@@H]1COCCN1c1cc(C2(S(C)(=O)=O)CC2)nc(-c2cccc3[nH]ccc23)n1`, the Potency in [1] is 4.47 µM (active); in [9], 3.16 µM (active); in test [4], 7.94 µM (active); in test [5], 7.08 µM (active); in test [7], 11.2 µM (active); in test [10], 3.16 µM (active). Besides, the Potency in [11] was 1.78 µM (active).
Take `CCCN1CCC(c2cccc(S(C)(=O)=O)c2)CC1`: the Potency result in test [1], in test [9], in test [3], in test [4] and in test [6] was “inactive” each time.
Take `CN(C)CCCCC(=O)Nc1ccc(NC(=S)NC(=O)c2ccc(C(C)(C)C)cc2)cc1`: the Potency result in test [1], in test [2], in test [5] and in test [8] was “inactive” each time. The Potency in test [7] was 15.8 µM (active).
As for `O=C(Nc1ccc(Cl)cc1F)c1ccccc1O`, the results for the Potency in test [1], in test [9] and in test [4] were 14.1 µM (active), 15.8 µM (active) and 17.8 µM (active), respectively. The Potency entry in test [5] was “inactive”.
Take `C=C1C(=O)OC2/C=C(\CO)CC/C=C(\C=O)CC(OC(=O)CC(C)C)C12` (stereo unspecified): the Potency result in test [1], in [2], in [3], in test [4], in test [5] and in test [6] was “inactive” each time. Also, the Potency entry in test [8] is “inactive”.
As for `O=[N+]([O-])c1cccc2[nH]c(CNc3nc(N4CCOCC4)nc4c3ncn4-c3ccsc3)nc12`, the Potency in [1] is 0.178 µM (active); in test [2], 0.891 µM (active); in [3], 0.891 µM (active); in test [4], 0.316 µM (active); in test [7], 0.891 µM (active); in [10] it was 0.794 µM (active). Also, the Potency in test [8] was 0.447 µM (active).
As for `CC1COC(Nc2ccc3ncnc(Nc4ccc(OCc5nccs5)c(Cl)c4)c3c2)=N1` (stereo unspecified), the Potency entry in test [1], in [9], in test [3], in test [5] and in test [7] was “inactive” each time. Moreover, the Potency in [10] is 15.8 µM (active).
On to `COc1ccc(/C=C/C(=O)O[C@@H]2[C@@H](O)[C@H](C)O[C@@H](O[C@H]3[C@@H]4C=CO[C@@H](O[C@H]5O[C@@H](CO)[C@H](O)[C@@H](O)[C@@H]5O)[C@@H]4[C@@]4(CO)O[C@@H]34)[C@@H]2OC(C)=O)cc1`, for which the Potency entry in test [1], in [9], in [3], in test [4], in test [5] and in test [6] was “inactive” in each case. The Potency entry in [7], in test [10], in [11] and in [8] was “inactive” in each case.
Consider `CN(C)c1ccc2c(c1)OC(N)=C(C#N)C2c1cccc(C(F)(F)F)c1` (stereo unspecified), for which the Potency in [1] is 0.631 µM (active); in test [9], 1 µM (active); in test [3], 0.501 µM (active); in [5], 0.282 µM (active); in [6], 1.41 µM (active); in test [7], 0.178 µM (active). In addition, the Potency in test [11] was 0.251 µM (active); in [8] it was 0.316 µM (active).
Consider `CN(c1ccccc1CNc1nc(Nc2ccc3c(c2)CC(=O)N3)ncc1C(F)(F)F)S(C)(=O)=O`, for which the Potency in test [1] is 6.31 µM (active); in test [9] it was 20 µM (active); in [3], 15.8 µM (active); in [6], 8.91 µM (active); in test [7] it was 15.8 µM (active); in test [8], 25.1 µM (active). For the same compound, in [11], the Potency result was “inactive”.
Consider `N=c1nc2n(cc1F)C1OC(CO)C(O)C1O2` (stereo unspecified), for which the Potency result in test [1], in test [2], in test [3], in test [4], in [5] and in [11] was “inactive” each time. Also, the Potency in test [7] is 0.891 µM (active); in test [8] it was 1.41 µM (active).
For the compound `CN(C)C/C=C/C(=O)Nc1cccc(C(=O)Nc2ccc(Nc3nccc(-c4cccnc4)n3)cc2)c1`, the Potency was 12.6 µM (active) in [1]; 7.08 µM (active) in test [2]; 20 µM (active) in test [3]; 10 µM (active) in [6]; 10 µM (active) in [8].
